# Sampled rows, rich in hits. Any-hit rate of the full collection: about 1.6%.
# KCNQ2 block = rat KCNQ2 potassium channel inhibitors, primary screen, cell-based, CHO-K1, FluxOR thallium flux, B-score; Potassium voltage-gated channel subfamily KQT member 2 (Rattus norvegicus), O88943; B-score at 10 µM; AID 2156, 2009; 310,000 compounds, 1.1% hits; 20 min; stronger effect = lower value;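 active means fluorescence ratio B-score at most minus 3 library SDs, with starting brightness B-score within 2 library SDs, cut at about -5.5 in these data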
# KCNQ2 pot = potentiators of rat KCNQ2 potassium channel; CHO-K1 KCNQ2, FluxOR thallium flux fluorescence; stronger effect = higher value; B-score at 10 µM; 310,000 compounds, 0.54% hits; AID 2239, 2010;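 active means fluorescence ratio B-score at least 3 SD of library B-scores, with initial fluorescence B-score within 3 of them, cut at about 5.3 in these data; same plate scores as AID 2156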;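 further: B-score of peak minus minimum over baseline fluorescence ratio after K+ and Tl+ stimulus; positive B-score means potentiation of KCNQ2 with more thallium influx and brighter signal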
# Kir21 conf inh = mouse Kir2.1 channel blockers, retest, confirmation, cell-based, FluxOR thallium flux, duplicate; shares compounds with KCNQ2 pot; Kir2.1-expressing cells, FluxOR thallium flux fluorescence; stronger effect = lower value; Tl flux remaining, % of negative control (stronger effect = lower value), % at 10 µM; 2,300 compounds, 41% hits; AID 2032, 2009;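 active means Primary-screen hit whose thallium flux fell at least 3 control SD below untreated wells in both duplicates, with normal baseline fluorescence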;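 further: 0% = blank wells without stimulus and 100% = stimulated no-compound controls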
# HEK293 ctr = parental HEK293 activity in Kir2.1 inhibitor counter-screen; AID 2105; FluxOR signal as % of negative control (100 = no effect), % at 10 µM; 2,300 compounds, 19% hits; parental HEK293 cells, FluxOR thallium flux fluorescence; 0% = unstimulated blank wells; shares compounds with KCNQ2 pot;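 active means dye signal at least 3 control SD above or below untreated wells in both duplicates, raw fluorescence within 3, either direction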;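 further: percent is based on the flux ratio of peak minus minimum fluorescence over baseline F0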
# CHO-K1 ctr = nonspecific thallium flux increase in parental CHO-K1, confirmation, counter-screen for KCNQ2 potentiator project, cell-based, FluxOR thallium flux, duplicate; shares compounds with KCNQ2 pot; activity increase over 3SD of controls, % at 10 µM; 1,200 compounds, 43% hits; parental CHO-K1 cells, FluxOR thallium flux fluorescence; zero = vehicle mean+3SD, 100% = vehicle-minus-blank window;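 active means signal rise of at least 3 SD above the untreated control mean, in both duplicate wells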;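 further: counter screen of KCNQ2 potentiator hits so any rise reflects channel-independent effects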
# KCNQ1 sel pot = human KCNQ1 channel potentiation off-target, confirmation, selectivity assay for KCNQ2 potentiator project, cell-based, CHO, FluxOR thallium flux | shares compounds with KCNQ2 pot | CHO KCNQ1 stable, FluxOR thallium flux fluorescence; beyond 3SD, as % of vehicle-control signal | activation over 3SD threshold, % at 10 µM | 1,200 compounds, 28% hits;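 active means fluorescence ratio rise of at least 3 SD of vehicle wells above their mean, in both replicate wells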;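 further: 0% = vehicle mean plus 3 SD and 100% = vehicle minus unstimulated blank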
# Target sequence (P51787 whole entry, looked up): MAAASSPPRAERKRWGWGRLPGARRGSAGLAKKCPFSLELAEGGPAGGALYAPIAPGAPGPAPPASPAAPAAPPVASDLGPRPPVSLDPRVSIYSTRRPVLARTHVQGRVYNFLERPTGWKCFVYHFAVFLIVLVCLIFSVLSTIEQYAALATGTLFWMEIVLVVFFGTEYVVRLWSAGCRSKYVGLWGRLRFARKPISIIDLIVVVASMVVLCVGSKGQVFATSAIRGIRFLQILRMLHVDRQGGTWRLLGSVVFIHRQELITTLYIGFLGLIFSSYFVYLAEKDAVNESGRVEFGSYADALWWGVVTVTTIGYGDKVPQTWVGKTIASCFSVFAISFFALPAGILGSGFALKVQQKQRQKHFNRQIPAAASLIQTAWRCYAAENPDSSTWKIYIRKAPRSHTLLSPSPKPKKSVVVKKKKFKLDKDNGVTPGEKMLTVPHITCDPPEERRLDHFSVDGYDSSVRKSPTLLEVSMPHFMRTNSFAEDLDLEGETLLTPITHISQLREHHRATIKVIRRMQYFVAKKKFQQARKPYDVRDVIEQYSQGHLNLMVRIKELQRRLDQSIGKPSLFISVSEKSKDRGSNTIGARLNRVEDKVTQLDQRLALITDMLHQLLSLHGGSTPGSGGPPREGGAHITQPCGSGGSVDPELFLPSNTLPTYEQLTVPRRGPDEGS
# KCNQ2 pot confirm = rat KCNQ2 channel potentiators, confirmation, cell-based, CHO, FluxOR thallium flux, duplicate | shares compounds with KCNQ2 pot | CHO-KCNQ2 cells, FluxOR thallium flux fluorescence | 1,200 compounds, 68% hits | potentiation, less the hit threshold, % at 10 µM | AID 2287, 2010;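 active means fluorescence ratio rising 3 SD or more over the vehicle control mean in both replicates, plus primary screen hit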;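 further: peak minus minimum thallium fluorescence divided by baseline after K/Tl stimulus; 0% = vehicle mean plus 3 SD and 100% = vehicle minus unstimulated blank difference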
# Kir21 spec = mouse Kir2.1 channel activation off-target, confirmation, selectivity assay for KCNQ2 potentiator project, cell-based, HEK293, FluxOR thallium flux. 1,200 compounds, 2% hits. shares compounds with KCNQ2 pot. HEK293 Kir2.1, FluxOR thallium flux fluorescence. activity over 3SD threshold, % at 10 µM;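 active means fluorescence ratio rise of at least 3 SD above the vehicle-control mean, seen in both replicates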;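 further: 0% = vehicle mean plus 3 SD and 100% = vehicle minus no-stimulus blank window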
# KCNQ2 W236L pot = potentiators of retigabine-insensitive KCNQ2 W236L, mechanism study for KCNQ2 potentiator project, cell-based, rat KCNQ2 W236L, CHO, automated patch clamp; 940 compounds, 10% hits; current increase over 3SD of negative controls (%), stronger effect = higher value, % at 25 µM; shares compounds with KCNQ2 pot; automated patch clamp current;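 active means current increase at least 3 SD of the untreated controls above them in both duplicate recordings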
# * marks the source's active call; other numbers are inactive results; i = inactive; / = no result shown.
SMILES,KCNQ2 block,KCNQ2 pot,Kir21 conf inh,HEK293 ctr,others
O=C(O)c1cccc(NN=C2c3ccccc3-c3ccccc32)c1,i,/,/,/,
NC(=O)C1=C[C@@H](C2CCCCC2)C[C@@H](OCc2ccc(CO)cc2)O1,i,0.75,52.0%*,i,
NS(=O)(=O)c1ccc(NCc2ccccc2OCc2ccc(F)cc2)cc1,i,6.64*,i,i,CHO-K1 ctr=37.7*;KCNQ1 sel pot=-16.2;KCNQ2 pot confirm=2.5*;Kir21 spec=-53.5;KCNQ2 W236L pot=i
COC(=O)c1ccc(C(=O)OC)c(NC(=O)CCc2ccc(C)o2)c1,i,0.33,/,/,
Cc1ccc2nc(Cl)c(CN(Cc3cccs3)C(=O)C3CC3)cc2c1,i,/,/,/,
Oc1c(Br)cc(Br)cc1CNc1cccc2cccnc12,i,8.76*,i,i,CHO-K1 ctr=2.2*;KCNQ1 sel pot=-25.9;KCNQ2 pot confirm=-20.3;Kir21 spec=-25.9
O=C(/C=C/c1ccccc1Cl)Nc1ccccc1,i,/,/,/,
COC(=O)c1cn(NC(=O)CC2CCCCC2)c(=O)c2ccccc12,i,13.9*,i,i,CHO-K1 ctr=-10.0;KCNQ1 sel pot=-15.1;KCNQ2 pot confirm=74.6*;Kir21 spec=-30.6;KCNQ2 W236L pot=i
O=C(CC12CC3CC(CC(C3)C1)C2)NC(Cc1ccccc1)C(=O)O (configuration not stated),i,0.32,/,/,
CCOc1ccc(C(C)NC(=S)NC2CCCCC2)cc1 (configuration not stated),i,5.43*,i,i,CHO-K1 ctr=-14.6;KCNQ1 sel pot=26.6*;KCNQ2 pot confirm=20.3*;Kir21 spec=-43.0;KCNQ2 W236L pot=i
CC(C)O/C(=N\S(=O)(=O)c1ccc(Cl)cc1)c1ccccc1,i,/,65.5%*,i,
O=C1OCCC1Sc1nc2ccccc2c(=O)n1-c1ccc(F)cc1 (configuration not stated),i,/,/,/,
Cc1ccc(NC(=O)C(C)OC(=O)Cc2c[nH]c3ccccc23)cc1 (configuration not stated),i,0.34,52.5%*,i,
CCc1ccc(NS(=O)(=O)c2c(C(=O)N3CCOCC3)c(C)n(C)c2C)cc1,i,2.53,/,/,
Cc1cnc(NC(=O)Nc2ccccc2)c(C)n1,i,0.67,/,/,
Cc1cc(C)c(S(=O)(=O)NCc2ccc3c(c2)OCO3)cc1C,i,/,/,/,
Cc1cc(=O)oc2cc(OCC(=O)OCC(=O)N3CCC(C)CC3)ccc12,i,/,/,/,
CCn1c(Sc2ccc(N)cc2Cl)nc2ccccc21,i,/,75.5%*,i,
O=C(OCCN1CCOCC1)c1ccc2c(c1)OCCO2,i,/,/,/,
CCc1nc2sc3c(c2c(=O)n1NC(=O)CCl)CCCC3,i,5.72*,i,i,CHO-K1 ctr=-1.4;KCNQ1 sel pot=-8.2;KCNQ2 pot confirm=-2.8;Kir21 spec=-31.4;KCNQ2 W236L pot=i
c1ccc2c(c1)CCN(c1ncnc3c1[nH]c1ccccc13)C2,i,/,/,/,
CCN(CC)CCN(C(=O)c1ccc(Br)s1)c1nc2cc3c(cc2s1)OCCO3,i,1.96,/,/,
Cn1cccc1/C=N/NC(=O)c1sc2ccccc2c1Cl,i,/,/,/,
CCCCn1c(NC(=O)C2CCCCC2)nc2ccccc21,i,9.62*,i,i,CHO-K1 ctr=3.9*;KCNQ1 sel pot=-14.6;KCNQ2 pot confirm=16.4*;Kir21 spec=-38.5;KCNQ2 W236L pot=i
Cc1ccc(CNC(=O)c2cc(=O)c3ccccc3o2)cc1,i,0.3,/,/,
SMILES,KCNQ2 block,KCNQ2 pot,Kir21 conf inh,HEK293 ctr,others
CC1(c2nnc(Cc3ccccc3)o2)CC(c2cccc(Cl)c2)=NO1 (configuration not stated),i,/,/,/,
COc1ccc2nccc(C(N)=O)c2c1,i,/,/,/,
CC(C(Sc1ccccc1N)c1ccccc1)[N+](=O)[O-] (configuration not stated),i,/,52.0%*,i,
COc1cccc(C(=O)COc2ccc(NC(=O)c3ccccc3)cc2)c1,i,0.83,/,/,
CN(CC(=O)Nc1ccccc1Oc1ccccc1)Cc1ccccc1F,i,/,/,/,
N#Cc1c(NCCN)nc(-c2ccccc2)c2c1CCCC2,i,/,45.5%*,i,
O=C(c1ccc(CS(=O)c2cccc(Cl)c2)o1)N1CCN(c2ccccn2)CC1 (configuration not stated),i,0.11,/,/,
COc1ccc(CN(C)CC2CCCN(CCc3ccc(F)cc3)C2)cc1OC (configuration not stated),i,/,62.0%*,i,
Cc1cccn2c(CN3CCCC(c4ccccc4)C3)c(C(=O)N3CCOCC3)nc12 (configuration not stated),i,0.58,/,/,
CC(O)(C#CCN1CCCCC1)c1ccccc1 (configuration not stated),i,1.31,/,/,
CN(CCN1CCOCC1)Cc1nc(-c2ccc(Cl)cc2)no1,i,0.2,/,/,
COc1ccc(CCN(C)C/C=C/c2ccccc2[N+](=O)[O-])cc1OC,i,0.06,/,/,
CCOC(=O)c1c(-c2ccccc2)oc2ccc(O)c(CN3CCCC3)c12,i,/,26.0%*,i,
Brc1ccc(-n2cnc(-c3ccccc3)c2)cc1,i,0.02,/,/,
Cc1cccc(NC(=O)CCC(=O)N/N=C/c2ccco2)c1,i,/,/,/,
N=C1/C(=C\c2ccc(-c3cc(Cl)cc(Cl)c3)o2)C(=O)N=C2SC=C(c3ccccc3)N12,i,0.75,/,/,
Cc1ccc(CN2CC(C(=O)Nc3ccc(S(=O)(=O)N4CCCCC4)cc3)CC2=O)cc1 (configuration not stated),i,/,/,/,
CCCCOc1ccc(C(=O)N/C(=C\c2cccc([N+](=O)[O-])c2)C(=O)OCCC)cc1,i,/,/,/,
COc1cc2c(cc1OC)C(c1ccc(-c3ccc(Cl)cc3Cl)o1)=NCC2,i,/,/,/,
